IP6K1 inhibitor – IP6K1 kinase inhibition; activity change, % (series mostly up to about 58 µM); AID 1645851; actives 0.81% (n = 140,000); IP6K1 kinase, ADP-Glo luminescence, 2 h; active compounds read low; in the data active = activity change below about -25%; also: % is scaled to controls: 0 for no effect and ±100 for the full control effect
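ADP-Glo luminescence measures ADP made by human IP6K1 during a 2 h RT reaction with ATP/IP6 (mix at 1.3 mM/130 uM); top library doses 57.5 and 19.1 uM final.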
SNCA viab count – cell viability loss counter-screen; HEK-293-SNCA-luc viability, GF-AFC fluorescence, 24 h; Potency, µM (doses to about 57.1 µM), inactives show top-dose activity change, negative = cytotoxicity, most hits filed as cytotoxic; actives 0.12% (n = 150,000);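 also: potency is read from the fitted curve at half-maximal effect; 0% = DMSO-treated cells and -100% = medium-only wells without cells; nearly all actives have a fitted effect of over 30% in size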
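HEK-293-SNCA-luc cells (1500/well) plated 24 h, then exposed 24 h to a dilution series; GF-AFC added 30 min at 37C, fluorescence 405/540 nm; normalised to medium-only and DMSO wells, Hill fit.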
SNCA expr inh – SNCA gene expression inhibition; HEK-293 SNCA-luciferase knock-in, luminescence, 24 h; Potency, µM (highest dose often 57.2 µM), for inactives: at the highest dose activity change, negative = inhibition, actives largely listed as inhibitors; actives 0.17% (n = 140,000); AID 1671194;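 also: potency is read from the fitted curve at half-maximal effect; plate controls were DMSO cells for no effect and cell-free wells for full effect; nearly all actives have a fitted effect of over 45% in size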
KDM5B inhibitor – inhibitors of human KDM5B histone demethylase | KDM5B demethylase, FDH-coupled NADH fluorescence (FDH is formaldehyde dehydrogenase) | Potency, µM (doses to about 57.7 µM), most hits filed as inhibitors | actives 2.6% (n = 220,000); also: potency is read from the fitted curve at half-maximal effect; 0% is about no effect; nearly all actives have a fitted effect of over 70% in size
Target sequence (Q9UGL1 whole entry, looked up): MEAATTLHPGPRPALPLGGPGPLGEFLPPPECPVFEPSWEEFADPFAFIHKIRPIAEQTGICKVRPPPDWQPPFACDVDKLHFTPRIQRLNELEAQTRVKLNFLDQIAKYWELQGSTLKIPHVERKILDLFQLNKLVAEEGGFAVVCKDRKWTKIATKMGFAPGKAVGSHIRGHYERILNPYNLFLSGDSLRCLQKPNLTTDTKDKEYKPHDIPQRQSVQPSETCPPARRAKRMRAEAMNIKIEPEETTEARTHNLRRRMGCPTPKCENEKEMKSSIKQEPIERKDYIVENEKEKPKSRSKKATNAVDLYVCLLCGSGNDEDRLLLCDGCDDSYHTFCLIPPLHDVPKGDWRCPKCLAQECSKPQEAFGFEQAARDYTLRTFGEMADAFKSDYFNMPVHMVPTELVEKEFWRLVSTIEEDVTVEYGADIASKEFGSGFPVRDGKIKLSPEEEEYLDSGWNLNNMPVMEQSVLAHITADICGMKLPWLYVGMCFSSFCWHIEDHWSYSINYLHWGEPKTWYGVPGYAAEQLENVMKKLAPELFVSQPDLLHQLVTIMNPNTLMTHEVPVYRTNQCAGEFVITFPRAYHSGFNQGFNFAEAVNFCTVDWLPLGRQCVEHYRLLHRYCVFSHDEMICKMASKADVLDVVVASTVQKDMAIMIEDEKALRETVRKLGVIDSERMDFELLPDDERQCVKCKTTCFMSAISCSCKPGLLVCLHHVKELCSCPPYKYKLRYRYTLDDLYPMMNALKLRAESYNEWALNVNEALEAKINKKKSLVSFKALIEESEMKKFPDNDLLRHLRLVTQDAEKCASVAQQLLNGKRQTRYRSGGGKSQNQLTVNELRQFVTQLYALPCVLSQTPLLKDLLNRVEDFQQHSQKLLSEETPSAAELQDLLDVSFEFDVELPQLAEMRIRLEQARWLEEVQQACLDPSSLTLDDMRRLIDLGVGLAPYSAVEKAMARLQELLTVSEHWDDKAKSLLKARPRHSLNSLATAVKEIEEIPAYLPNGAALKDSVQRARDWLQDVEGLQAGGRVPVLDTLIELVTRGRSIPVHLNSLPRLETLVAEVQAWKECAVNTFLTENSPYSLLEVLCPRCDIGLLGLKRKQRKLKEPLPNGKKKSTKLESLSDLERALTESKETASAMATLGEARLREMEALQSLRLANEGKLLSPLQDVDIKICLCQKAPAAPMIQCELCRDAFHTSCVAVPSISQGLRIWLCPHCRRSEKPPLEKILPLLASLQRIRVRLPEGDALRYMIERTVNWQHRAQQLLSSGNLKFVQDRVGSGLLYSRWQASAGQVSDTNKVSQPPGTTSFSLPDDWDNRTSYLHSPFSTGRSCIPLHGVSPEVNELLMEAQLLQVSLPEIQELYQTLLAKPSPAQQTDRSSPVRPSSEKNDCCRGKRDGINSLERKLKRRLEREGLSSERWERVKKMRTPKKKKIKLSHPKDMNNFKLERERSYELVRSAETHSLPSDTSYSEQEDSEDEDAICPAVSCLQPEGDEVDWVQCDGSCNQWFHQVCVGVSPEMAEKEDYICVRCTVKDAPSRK
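Here, H3K4me3 peptide (12.5 µM in substrate mix) is demethylated by KDM5BΔAP, 200 nM final, after 10 min compound exposure. Formaldehyde product is coupled through FDH (0.25 U/mL in mix) to NADH fluorescence; 30-min ΔRFU feeds dose-response curves.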
The depositor's hits bear a star; i = inactive; ? = inconclusive; . = no result given; ! = not active in a repeat; [ ] = another dose, or the depositor's remark. A selection: hits, their analogues and other compounds. The true share with any hit is near 2.8%. Unless noted, calls follow the shape of the dose curve; as a rule, active = well fitted curve in the direction sought with a large enough effect; inconclusive = small, poorly fitted or top-dose-only effect, or another doubt; inactive = no such curve, though single readings can be large; an effect the other way counts as inactive or inconclusive.

SMILES | IP6K1 inhibitor | SNCA viab count | SNCA expr inh | KDM5B inhibitor
CCNC(=O)N[C@H]1CO[C@H]2[C@@H]1OC[C@@H]2Nc1nccc(-c2cccc(F)c2)n1 | -10 | 2%[87.6 µM] | ? | 32µM*
O=C(NC1CCN(c2cc(-c3ccc(F)cc3)[nH]n2)CC1)c1cccc2[nH]ccc12 | 7 | -17% | -6% | 32µM*
O=C(CCCc1ccccc1)NCc1nnc2c(-c3nc(C4CC4)no3)cccn12 | 13 | -18% | -13% | 28µM*
COc1ccc(-c2cc(C(=O)NC3CCNCC3)c3c(C)nn(-c4ccccc4)c3n2)cc1 | 1 | ? | ? | 79µM*
CCOC(=O)c1ccc(NC(=O)Cn2c(N(C)Cc3ccccc3)nc(C)cc2=O)cc1 | 9 | 13% | -13% | i
Cc1ccc(C(O)c2cc3c(cc2NC(=O)c2ccc(F)cc2)OCCO3)cc1 (stereo not drawn) | . | . | . | i
COc1ccc(S(=O)(=O)NCCNc2ncnc3c2c(C)nn3C)cc1 | 1 | 7% | 8% | i
CN(Cc1cc(C2CC2)n[nH]1)c1cc(C2CC(N)C2)nc(N)n1 (stereo not drawn) | 9 | -7% | -29% | ?
Cc1nc(-c2ccccc2)sc1C(=O)NC1CCC(C(F)(F)F)CC1 (stereo not drawn) | . | . | . | i
COc1ccccc1CNC(=O)C[C@@H]1c2nc(-c3cccnc3)sc2C[C@@H]2[C@](C)(CO)[C@H](O)CC[C@]21C | -2 | 0% | -19% | 25µM*
O=C(CC1C(=O)NCCN1Cc1ccc(-c2ccccc2)cc1)NCc1ccco1 (stereo not drawn) | -23 | 1% | -14% | 25µM*
Cc1cccc(NC(=O)CN2C(=O)C(c3ccccc3)=NC23CCCC3)c1C | 11 | -17%[12.5 µM] | 16µM* | i
CC(C)CCNC(=O)C(=O)NC1CCCCC1 | . | . | . | i
Clc1cccc(Nc2nc(-c3ccncc3)nc3ccccc23)c1 | . | . | . | i
Cc1oc(-c2ccccc2Cl)nc1CS(=O)CC(=O)N1CCN(c2cccc(C(F)(F)F)c2)CC1 (stereo not drawn) | 11 | ? | 13µM* | i
O=C(CSc1nnc(-c2c[nH]c3ccccc23)o1)N1CCCC1 | . | . | . | i
COc1ccc(OC)c(NC(=O)c2cc3n(n2)CC(c2ccc4c(c2)OCO4)OC3)c1 (stereo not drawn) | -3 | -2% | 4% | i
O=C(c1ccc2cc[nH]c2c1)N1CCc2c(nc3cc(-c4ccccc4)[nH]n3c2=O)C1 | 10 | 3% | -5% | 28µM*
Cc1cc(C(=O)NC2CC2)c2cc(Br)ccc2n1 | . | . | . | i
COc1ccccc1-c1nc2nccc(-c3ccc(Cl)cc3)n2n1 | 5 | -11% | 15% | 32µM*
CNCCN1C(=O)CC[C@H]2CN(C(=O)COc3cccnc3)CC[C@H]21 | -1 | -3% | 5% | i
CCn1ccc(C(=O)NCc2cccnc2N(C)CCc2ccccn2)n1 | 5 | -11% | -11% | 28µM*
OCC1CN(c2ncccn2)CC12CCN(Cc1ccncc1)CC2 (stereo not drawn) | 18 | 6% | 1% | 22µM*
CC(=O)Nc1ccc(NC(=O)c2cc3n(n2)CC(c2ccc(Br)cc2)OC3)cc1 (stereo not drawn) | -7 | -29% | ? | ?
CCS(=O)(=O)N1CCC(Oc2ncccc2C(=O)N(C)C)C1 (stereo not drawn) | 26 | 2% | 8% | i
SMILES | IP6K1 inhibitor | SNCA viab count | SNCA expr inh | KDM5B inhibitor
O=C(Nc1ccc2c(c1)CCC2)N1CCc2c(nc3cc(-c4ccccc4)[nH]n3c2=O)C1 | 42 | 7% | -9% | 11µM*
COc1ccccc1CN1Cc2cc(NC(=O)c3ccc(Cl)cc3)ccc2OC(C)C1=O (stereo not drawn) | -11 | -9% | -27% | ?
CN1CCN(C(=O)CCC[C@@H]2[C@H]3CCCN4CCC[C@@H](CN2Cc2ccccc2)[C@@H]34)CC1 | -7 | -19% | 10% | 32µM*
COc1cccc(CC(=O)N2CCC(c3n[nH]c(=O)n3-c3ccc(C)cc3)CC2)c1 | 2 | 0% | 5% | i
COc1cc(C)c(Sc2cnc(NC(=O)c3ccc(CNC(C)C(C)C)cc3)s2)cc1C(=O)N1CCN(C(C)=O)CC1 (stereo not drawn) | -13 | 27µM*! | ? | .
CCOc1ccc(C(=O)Nc2ncc(C)s2)cc1OCC | . | . | . | i
CCCCCCCCNC(=O)/C(C#N)=C\C=C\c1ccccc1 | . | . | . | i
CN(C)c1ccc2ncc(Nc3ccc(Cl)cn3)n2n1 | -12 | 6%[87.6 µM] | 6%[87.6 µM] | 35µM*
O=C(Nc1cccc(C(F)(F)F)c1)c1cc(-c2ccc(Cl)cc2)on1 | 7 | 4% | 2% | i
COc1ccc(-c2cc3c(ccn3C)c(C(=O)NCCC(N)=O)n2)cc1OC | -4 | 3%[87.6 µM] | ? | 35µM*
CCc1ccc(Nc2ncncc2-c2nc(-c3ccccc3)no2)cc1 | -6 | 2% | ? | i
c1cc(CN2CCc3c(sc4ncnc(N5CCCC5)c34)C2)ccn1 | -8 | ? | 83% | 25µM*
C=CCn1c(N2CCN(Cc3ccc(Cl)cc3)CC2)nc2c1c(=O)[nH]c(=O)n2C | . | . | . | i
COc1ccc(-c2cn(C)c(=O)n3cc(CN(C)C)nc23)cc1OC | -6 | 5%[87.6 µM] | 6%[87.6 µM] | 35µM*
O=C(c1ccc(C(F)(F)F)cc1)N1CCCC(C(=O)N2CCCC(c3nc4ncccc4[nH]3)C2)C1 (stereo not drawn) | 10 | 2% | 2% | .
COc1ccc(C2CC(c3ccccc3)=NN2c2ccc(S(N)(=O)=O)cc2)cc1 (stereo not drawn) | 13 | 5% | 14µM* | .
COCCN[C@@H]1C[C@@H]2c3[nH]c4ccccc4c3C[C@@H](C(=O)OC)N2[C@H](c2ccc(C(F)(F)F)cc2)C1 | -7 | -1% | -5% | ?
Cc1ccc(-c2cc(C(=O)NCc3c(C)cc(C)[nH]c3=O)c3c(c2)N(C(C)C)CCO3)cc1 | 3 | -7% | ? | 25µM*
COc1ccc(C(=O)N2CCCC3(C2)Nc2cccnc2NC3=NCc2ccccc2)cc1 (stereo not drawn) | 0 | -1% | ? | 28µM*
O=c1n(-c2ccc([N+](=O)[O-])cc2)nc2n1CCN(Cc1ccc(OC(F)(F)F)cc1)C2 | 7 | -3% | -19% | ?
CN1CCC2(C1)CN(CC1CC1)c1ccc(C(=O)NCCOc3ccccc3)cc12 (stereo not drawn) | 3 | -26%[87.6 µM] | -16%[87.6 µM] | ?
O[C@H]1[C@H](NCc2cnc3ccccc3c2)[C@@H](c2ccc(N3CCOCC3)nc2)C[C@H]1O | -2 | -27%[87.6 µM] | ? | i
O=C(Nc1ccc(Cl)cc1)c1nc2c(o1)CCN(Cc1ccc(F)cc1F)CC2 | 11 | ? | ? | 28µM*
CC(C)n1nc(OC(C)(C)C(=O)NCCOc2ccccc2)c2cc(CN3CCOCC3)ccc21 | -8 | 0% | -1% | 28µM*
Clc1ccc(N/N=C/c2cccc(/C=N/Nc3ccc(Cl)c(Cl)c3)c2)cc1Cl | . | . | . | i
COc1ccc(CCc2nc3nccc(-c4ccc(OC)cc4F)n3n2)cc1 | 1 | -6% | -24% | 22µM*
Oc1cccc(-c2cc(-c3cccnc3)c3cncn3c2)c1 | -9 | -8%[87.6 µM] | ? | ?
Cc1nnc([C@@H]2CC(F)(F)CN2C(=O)c2ccoc2C)o1 | 8 | 5% | 9% | i
Cc1c(-c2ccccc2F)[nH]c2ccc(CNC(=O)C3C=CCN3)cc12 (stereo not drawn) | -17 | 5% | 40% | 28µM*
